Data on 37 compounds can be found in PubChem BioAssay (EPA / NIEHS).

SMILES strings stand for the structures. Results filed as inconclusive are left out. Active and inactive are the calls of the source. The calls were made as follows, unless noted: active = hit-call score of the fitted dose curve at least 0.9, where 1 is the maximum; inconclusive = response in the unintended direction; inactive = score below 0.9.

The target of assay [1] is Nucleoli Translocation, AR (gene 367) (UniProt P10275). Put plainly: UPITT_HCI_U2OS_AR_TIF2_Nucleoli_Antagonist: University of Pittsburgh U2OS Androgen Receptor-Transcriptional Intermediary Factor 2 (AR-TIF2) Antagonism High Content Imaging Assay for Nucleoli Translocation (AID 2283997). The method, boiled down:
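An antagonist-mode imaging screen: engineered U2OS (AR-RFP, TIF2-GFP) exposed to 20 uM compound, 0.2% DMSO. Activity reflects nucleolar red fluorescence change relative to DHT baseline.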

Assay [2] has the same target. Kind of assay: UPITT_HCI_U2OS_AR_TIF2_Nucleoli_Agonist: University of Pittsburgh U2OS Androgen Receptor-Transcriptional Intermediary Factor 2 (AR-TIF2) Agonism High Content Imaging Assay for Nucleoli Translocation (AID 2283998). The method, boiled down:
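Red-tagged human androgen receptor co-expressed with GFP-tagged TIF2 serves as the binding reporter. Primary testing used 20 uM final (0.2% DMSO); follow-up dose response covered 0.195 to 50 uM final (0.5% DMSO).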

The target of assay [3] is Ratio of Nucleoli Translocation and Cytoplasm, AR (gene 367) (UniProt P10275). Put plainly: UPITT_HCI_U2OS_AR_TIF2_Nucleoli_Cytoplasm_Ratio_Antagonist: University of Pittsburgh U2OS Androgen Receptor-Transcriptional Intermediary Factor 2 (AR-TIF2) Antagonism High Content Imaging Assay for Ratio of Nucleoli Translocation and Cytoplasm (AID 2283999).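 Also: antagonists lower the DHT-driven ratio of nucleolar to cytoplasmic red signal.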 In short, it runs like this:
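High-content imaging of red fluorescence ratio, nucleoli versus cytoplasm, in U2OS expressing AR-RFP and TIF2-GFP, fitted relative to DHT. Compounds tested once at 20 uM final, then 0.195 to 50 uM final in serial dilution.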

The target is the same in assay [4]. Put plainly: UPITT_HCI_U2OS_AR_TIF2_Nucleoli_Cytoplasm_Ratio_Agonist: University of Pittsburgh U2OS Androgen Receptor-Transcriptional Intermediary Factor 2 (AR-TIF2) Agonism High Content Imaging Assay for Ratio of Nucleoli Translocation and Cytoplasm (AID 2284000).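 Also: hits raise the red nucleolar to cytoplasm ratio above vehicle.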 In short, it runs like this:
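Primary screen at 20 uM final (0.2% DMSO), then triplicate confirmation and dose-response from 0.195 to 50 uM final (0.5% DMSO). Cells: U2OS with AR-RFP and TIF2-GFP. Endpoint is the nucleoli/cytoplasm red-fluorescence ratio, gain-of-signal vs DMSO.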

Assay [5] is described as follows: CCTE_Harrill_HTTr_Viability_MCF7: CCTE's 6-hour Cell Viability Assessment for the High-Throughput Transcriptomics (HTTr) Platform, in MCF-7 cells cultured in DMEM + 10% fetal bovine serum, Harrill Lab (AID 2284010; active = hit-call score of the fitted dose curve at least 0.9, where 1 is the maximum; inactive = score below 0.9). In short, it runs like this:
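Propidium iodide exclusion, imaged by high-content analysis, gauged viability after a six-hour exposure across eight concentrations. Cells were MCF-7 grown in DMEM with 10% fetal bovine serum; fits run in both directions against DMSO.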

Assay [6] in a line: CCTE_Shafer_MEA_acute_spike_number: CCTE's Neural Acute Assay for Total Number of Spikes, Shafer Lab (AID 2284008; active = hit-call score of the fitted dose curve at least 0.9, where 1 is the maximum; inactive = score below 0.9;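 as to AC50: curve fitted for decrease in spike count so AC50 reflects inhibitors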). The method, boiled down: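 Cortical neurons from rat, matured to DIV 13 or 15 on microelectrode arrays, are recorded at 37 C before and during 40-min exposure to 0.03-40 uM compound. Wells need >/= 10 active electrodes.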
Assay [7] in a line: CCTE_Shafer_MEA_acute_firing_rate_mean: CCTE's Neural Acute Assay for Mean Firing Rate, Shafer Lab (AID 2284009; active = hit-call score of the fitted dose curve at least 0.9, where 1 is the maximum; inactive = score below 0.9;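 also: analyzed for loss of signal so actives lower firing rate relative to DMSO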). The method, boiled down:
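Spontaneous spiking of primary rat cortical networks, DIV 13/15, 37 C. Compound 0.03-40 uM, n ≥3 wells; 40 min baseline vs 40 min treated. Endpoint fitted in loss-of-signal direction against DMSO.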

A further assay has as its system DIO1 (gene 1733). Put plainly: CCTE_GLTED_hDIO1: CCTE's human Deiodinase 1 (DIO1) Inhibition Assay, Great Lakes Toxicology and Ecology Division (GLTED) Lab (AID 2283987).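 Also: isolated human DIO1 enzyme in a cell-free setup rather than cells; enzyme activity read as free iodide liberated from substrate via Sandell-Kolthoff colorimetry.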 The method, boiled down: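 Cell-free hDIO1 assay, triplicate plates. Absorbance of the Sandell-Kolthoff reaction reports enzyme-liberated iodide; iodinated chemicals or nitrite, iron and thiocyanate may interfere.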

Assay [8] in a line: CCTE_Harrill_HTTr_Apoptosis_PRF_DMEM_6hr: (Pilot) CCTE's 6-hour Apoptosis Assessment for the High-Throughput Transcriptomics (HTTr) Platform, in MCF-7 cells cultured phenol red-free DMEM + 10% charcoal-stripped fetal bovine serum, Harrill Lab (AID 2283984; active = hit-call score of the fitted dose curve at least 0.9, where 1 is the maximum; inactive = score below 0.9). The method, boiled down:
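Caspase-3/7 activity (CellEvent Green) read by high-content imaging 6 h after dosing, eight concentrations. Cells: MCF-7, phenol red-free DMEM with 10% charcoal-stripped serum. Curves fit both directions against DMSO.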

Assay [9] is described as follows: CCTE_Harrill_HTTr_Apoptosis_PRF_DMEM_24hr: (Pilot) CCTE's 24-hour Apoptosis Assessment for the High-Throughput Transcriptomics (HTTr) Platform, in MCF-7 cells cultured in phenol red-free DMEM + 10% charcoal-stripped fetal bovine serum, Harrill Lab (AID 2283986; active = hit-call score of the fitted dose curve at least 0.9, where 1 is the maximum; inactive = score below 0.9). In short, it runs like this:
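Eight concentrations tested for 24 h on MCF-7 grown in charcoal-stripped serum, phenol red-free DMEM. High content imaging of CellEvent Caspase 3/7 Green signal gives apoptosis read-out, fitted both ways relative to DMSO.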

Sequence of Nucleoli Translocation, AR (gene 367) (P10275 whole entry, looked up): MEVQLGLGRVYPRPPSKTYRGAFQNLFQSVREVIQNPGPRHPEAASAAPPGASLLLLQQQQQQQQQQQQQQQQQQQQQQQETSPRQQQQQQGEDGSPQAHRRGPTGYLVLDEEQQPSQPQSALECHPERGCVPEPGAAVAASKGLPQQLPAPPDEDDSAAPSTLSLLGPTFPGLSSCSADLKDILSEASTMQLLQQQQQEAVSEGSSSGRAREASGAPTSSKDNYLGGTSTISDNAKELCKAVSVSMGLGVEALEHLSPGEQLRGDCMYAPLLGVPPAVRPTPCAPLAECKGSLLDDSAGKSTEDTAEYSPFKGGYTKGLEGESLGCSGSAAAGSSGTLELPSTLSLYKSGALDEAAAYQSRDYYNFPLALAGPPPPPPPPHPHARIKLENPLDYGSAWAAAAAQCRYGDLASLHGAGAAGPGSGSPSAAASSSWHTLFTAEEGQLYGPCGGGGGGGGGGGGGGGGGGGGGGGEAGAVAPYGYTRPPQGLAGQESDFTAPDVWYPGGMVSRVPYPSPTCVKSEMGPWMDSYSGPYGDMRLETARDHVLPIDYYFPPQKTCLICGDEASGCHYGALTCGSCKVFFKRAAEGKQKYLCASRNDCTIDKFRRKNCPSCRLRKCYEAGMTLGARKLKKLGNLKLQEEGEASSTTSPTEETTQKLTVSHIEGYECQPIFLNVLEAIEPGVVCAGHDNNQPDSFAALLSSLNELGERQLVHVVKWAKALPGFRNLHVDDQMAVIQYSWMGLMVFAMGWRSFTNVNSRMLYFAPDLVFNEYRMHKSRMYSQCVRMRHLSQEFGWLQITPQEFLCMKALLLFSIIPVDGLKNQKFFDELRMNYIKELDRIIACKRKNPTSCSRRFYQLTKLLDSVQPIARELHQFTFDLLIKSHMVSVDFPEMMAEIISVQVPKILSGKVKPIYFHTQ
Sequence of Ratio of Nucleoli Translocation and Cytoplasm, AR (gene 367) (P10275 whole entry, looked up): as above

In the case of `CC(O)COc1ccccc1` (stereo not given), the outcome in [1], in assay [2], in assay [3], in assay [4] and in assay [5] was inactive.

Turning to `O=C(NCc1ncc(C(F)(F)F)cc1Cl)c1c(Cl)cccc1Cl`, the compound was classed as inactive in assay [1], in assay [2], in [3], in assay [4] and in assay [5].

As to `CC1=CC(=O)c2ccccc2C1=O`, the outcome in [5] was inactive.

`CCCCC=O`: the result in assay [6], in [7] and in assay [5] was inactive.

With `O=C(c1ccccc1)c1ccccc1`, the result in [1], in assay [2], in assay [3], in assay [4] and in [5] was inactive.

By AC50 is commonly meant the concentration at which the activity in the assay is half-maximal. Regarding `NC(=NCCCCCCN=C(N)/N=C(\N)Nc1ccc(Cl)cc1)/N=C(\N)Nc1ccc(Cl)cc1`, the AC50 was 21.3 µM (active) with DIO1 (gene 1733), 16.5 µM (active) in [1], 11.6 µM (active) in assay [3] and 70 µM (active) in assay [5]. For the same compound, the outcome in assay [2] and in assay [4] was inactive.

Regarding `CC(C)(C)c1ccc(CCC=O)cc1`, the result in assay [5] was inactive.

`CCCCCCCCCC=CCC1CC(=O)OC1=O` (stereo not given): the AC50 in the assay with DIO1 (gene 1733) was 31.9 µM (active). The call in [1], in assay [4] and in assay [5] was inactive.

Regarding `CC(C)[C@@H]1CC[C@@H](C)C[C@H]1O`, the call in [1], in assay [2] and in assay [5] was inactive.

With `Oc1ccc(Cc2ccccc2O)cc1`, the figures for the AC50 in assay [6] and in assay [7] were 0.00292 µM (active) and 0.000868 µM (active), respectively.

As to `Nc1ccn([C@@H]2O[C@H](CO)[C@@H](O)C2O)c(=O)n1` (stereo not given in full), the outcome in assay [5] was inactive.

Consider `CCCCc1oc2ccccc2c1C(=O)c1cc(I)c(OCCN(CC)CC)c(I)c1`, for which the result in assay [8] and in assay [5] was inactive. The AC50 was 74.5 µM (active) in assay [9], 8.91 µM (active) in assay [6] and 8.87 µM (active) in [7].

For the compound `COc1cc([N+](=O)[O-])ccc1N`, the outcome in [1], in assay [3] and in assay [4] was inactive.

Consider `CC(=O)Nc1ccc(O)cc1`, for which the result in assay [1], in assay [6], in [7] and in assay [5] was inactive.

For the compound `CN(Cc1cnc2nc(N)nc(N)c2n1)c1ccc(C(=O)N[C@@H](CCC(=O)O)C(=O)O)cc1`, the call in assay [1], in [2], in assay [4] and in assay [5] was inactive.

Turning to `CCCCc1ccc2ccccc2c1S(=O)(=O)O`, the outcome in assay [2], in assay [3] and in [4] was inactive.

As to `O=C(O)C(F)(F)OC(F)(F)C(F)(F)OC(F)(F)C(F)(F)OC(F)(F)C(F)(F)C(F)(F)C(F)(F)F`, the half-maximal activity concentration (AC50) in the assay on DIO1 (gene 1733) was 24.6 µM (active).

With `C[C@]12CC[C@@H]3c4ccc(O)cc4CC[C@H]3[C@@H]1C[C@@H](O)[C@@H]2O`, the outcome in assay [5] was inactive.

`CCCCCc1ccc(O)cc1`: the AC50 in [1] is 31.9 µM (active); in [2], 39.1 µM (active); in [3], 86.1 µM (active). The outcome in assay [4] was inactive.

With `CCCCCCC(C)(C)C(=O)O`, the outcome in assay [1], in assay [2], in assay [3] and in assay [4] was inactive.

For the compound `CN(C)CCOC(c1ccccc1)c1ccccc1`, the compound was classed as inactive in [1], in assay [2], in assay [4] and in assay [5]. Moreover, the AC50 in assay [6] and in assay [7] was 4.98 µM (active) throughout.

Regarding `Nc1ccc(O)c(C(=O)O)c1`, the outcome in [5] was inactive.

Regarding `OCC(CO)(CBr)CBr`, the compound was called inactive in assay [6], in [7] and in [5].

Consider `Cc1cc(C(=C2C=CC(=Nc3ccc(S(=O)(=O)O)cc3)C=C2)c2ccc(Nc3ccc(S(=O)(=O)O)cc3)cc2)cc(S(=O)(=O)O)c1N`, for which the call in [1], in [3] and in assay [4] was inactive.

Take `CCCCCCCCCCCCCCC`: the result in [5] was inactive.

In the case of `CC(C)(O)C(=O)c1ccccc1`, in assay [5], the result was inactive.

Take `CC(C)(C)c1ccc(O)c(O)c1`: the result in assay [5] was inactive.

On to `O=P(O)(O)CCC(F)(F)C(F)(F)C(F)(F)C(F)(F)C(F)(F)C(F)(F)C(F)(F)C(F)(F)F`, for which, in the assay with DIO1 (gene 1733), the AC50 is 182 µM (active).

Consider `CCCCCCCCCCCCOC(=O)c1cc(O)c(O)c(O)c1`, for which, in the assay on DIO1 (gene 1733), the AC50 was 53.4 µM (active). Moreover, the result in assay [5] was inactive.

Turning to `CCCCCCCCCCCC`, the AC50 in the assay on DIO1 (gene 1733) was 84.4 µM (active). The result in assay [6], in assay [7] and in [5] was inactive.

For `O=C(CCCN1CCC(O)(c2ccc(Cl)cc2)CC1)c1ccc(F)cc1`, the half-maximal activity concentration (AC50) in assay [6] was 1.7 µM (active); in [7], 1.78 µM (active). For the same compound, the outcome in [5] was inactive.

As for `N=C(N)c1ccc(OCCCCCOc2ccc(C(=N)N)cc2)cc1`, the result in assay [6], in [7] and in assay [5] was inactive.

In the case of `CCC(C)c1ccccc1O` (stereo not given), the AC50 in assay [6] and in assay [7] was 2.06 µM (active) each time. Besides, the result in [5] was inactive.

Regarding `O=C1NS(=O)(=O)c2ccccc21`, the AC50 in assay [6] and in assay [7] was 0.00978 µM (active) each time. Also, the result in assay [5] was inactive.

Turning to `CC1COCc2cc3c(cc21)C(C)(C)C(C)C3(C)C` (stereo not given), in assay [1], the AC50 was 9.92 µM (active). Besides, the result in assay [3] and in assay [5] was inactive.

For the compound `CCCCCCc1ccc(N)cc1`, the compound was called inactive in assay [1], in assay [2] and in [3]. The AC50 in [4] is 78.4 µM (active).

`Oc1c(Cl)cc(Cl)cc1Sc1cc(Cl)cc(Cl)c1O`: the outcome in [6], in assay [7] and in [5] was inactive.
